Test results from PubChem BioAssay AID1259418 (Broad Institute, 2018).
In all, about 3,400 compounds went through this assay and about 840 (25%) were called active. About 11% were inconclusive and are not listed. A selection follows. Potency and affinity values are given separately. A number with no mark means an inactive call.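 The calls were made as follows: active = fitted half-maximal concentration of signal decrease at or below twice the sample's top tested concentration; inconclusive = flat curve between -70 and -30 percent, or poor fit; inactive = flat within 30 percent, signal rise, or potency above limit.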

Test: T. gondii growth inhibition with IFN-gamma, dose response, cell-based, ME49Luc, HeLa, luciferase, 72 h (AID 1259418)
Conditions: T. gondii ME49Luc in IFN-y HeLa, hits give low values, -100% = high-dose IFN-γ control wells; at 19.5 µM unless noted

SMILES | max activity
COc1ccccc1-c1nc(C)c(-c2ccc(SCc3cc(C)ccc3C)nn2)s1 | -11.2% [at 0.35 µM]
Cc1ccc(-c2coc(-c3ccc(NC(=O)C4CCCCC4)cc3)n2)c(C)c1 | -13.8%
Cc1oc(-c2cccc(Cl)c2)nc1Cn1nnc(-c2nc(-c3ccncc3)no2)c1C | -5.43% [at 1.35 µM]
COc1ccc(-c2nc(Nc3cccc(SC)c3)c3ccccc3n2)cc1 | 8.11% [at 0.35 µM]
COC(=O)c1ccc(NC(=O)Nc2ccc(-c3nc(-c4cc(C)ccc4C)co3)cc2)cc1 | -6.97% [at 0.68 µM]
COc1ccc2c(c1)NC1(CCN(C(=O)Cc3ccc(F)cc3)CC1)c1cccn1-2 | 12.9% [at 0.35 µM]
CCn1cc(NC(=O)c2cccc(CN3C[C@@H](C)O[C@@H](C)C3)c2)nn1 | 30.6%
CC(C)CN(C[C@@H](O)[C@H](Cc1ccccc1)NC(=O)O[C@H]1CO[C@H]2OCC[C@H]21)S(=O)(=O)c1ccc(N)cc1 | 7.57%
CCc1nc(OCC(=O)Nc2cccc(OC)c2)c2ccccc2n1 | 13.8% [at 0.16 µM]
O=C(c1ccc2c(=O)n(CCC3=CCCCC3)c(=S)[nH]c2c1)N1CCC(O)(c2cccc(C(F)(F)F)c2)CC1 | -24.9% [at 10 µM]
CCCn1c(=S)[nH]c2cc(C(=O)N3CCC(O)(c4cccc(C(F)(F)F)c4)CC3)ccc2c1=O | 18.8% [at 0.16 µM]
Cc1cccc(C2=NC3(CCN(C(=O)c4ccc(C(C)(C)C)cc4)CC3)NC2=O)c1 | 16.7% [at 2.6 µM]
O=C(CCCCCn1c(=S)[nH]c2cc3c(cc2c1=O)OCO3)N1CCC(O)(c2cccc(C(F)(F)F)c2)CC1 | -29.1% [at 10 µM]
COc1ccccc1-c1nc(Cn2nnc(-c3nc(-c4ccccn4)no3)c2C)c(C)o1 | 50.4%
C=CCN1C(=O)CC[C@H]2[C@@H]1CCN2S(=O)(=O)CC | 48.3%
Cc1ccc(CSc2ccc(-c3sc(-c4ccc(F)cc4)nc3C)nn2)cc1 | 12.3% [at 0.16 µM]
Cc1cc(C)c2c(=O)n(Cc3nc(-c4ccc(C(C)C)cc4)oc3C)c(=O)n(-c3ccccc3)c2n1 | -13.2% [at 5 µM]
CCCN1CCc2nc(SCc3nc(-c4cccc(Cl)c4)oc3C)[nH]c(=O)c2C1 | 10.2% [at 0.68 µM]
COCC1COCCC12CCN(C(=O)c1ccc(C)nc1)CC2 (centres undefined) | 18.7%
